Results published in PubChem BioAssay (NCI).
This is part of a sample that, as a whole, favours compounds with a hit. Of some 79,000 tested, about 15% had one in any assay. Calls of active or inactive are those of the source. No stated cut-off is given here; in the data, active means growth inhibition above about 70%; inactive means the rest.

Experiments:
[1] = NCI Yeast Anticancer Drug Screen. Data for the rad50 strain (AID 155);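 further: 0% = growth of vehicle-only cultures of the same strain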; settings: S. cerevisiae rad50 strain growth inhibition, stronger effect = higher value
Outline: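 A DNA repair-deficient yeast mutant serves as the test organism; compound-induced growth inhibition is calculated against vehicle-treated cells.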

[2] = NCI Yeast Anticancer Drug Screen. Data for the mec2-1 strain (AID 157); settings: S. cerevisiae mec2-1 strain, stronger effect = higher value
Outline: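 Readout is yeast growth inhibition, normalised to vehicle-treated controls, in the mec2-1 strain exposed to compound.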

[3] = NCI Yeast Anticancer Drug Screen. Data for the sgs1 mgt1 strain (AID 161);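 further: 0% = growth of cultures given vehicle only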; settings: S. cerevisiae sgs1 mgt1 strain, stronger effect = higher value
Outline: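 Percent growth inhibition was derived by comparing compound-exposed mutant yeast with vehicle-exposed cultures. The strain carries alterations in DNA damage repair.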

[4] = NCI Yeast Anticancer Drug Screen. Data for the cln2 rad14 strain (AID 165);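 further: 0% = growth equal to vehicle treated cultures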; settings: S. cerevisiae cln2 rad14 strain, stronger effect = higher value
Outline: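 Relative to vehicle controls, growth inhibition of compound-treated cln2 rad14 yeast was recorded.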

[5] = NCI Yeast Anticancer Drug Screen. Data for the bub3 strain (AID 167); settings: S. cerevisiae bub3 mutant strain, stronger effect = higher value
Outline: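 Inhibition values come from growth of compound-treated mutant yeast normalised to vehicle-treated controls.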

[6] = NCI Yeast Anticancer Drug Screen. Data for the mlh1 rad18 strain (AID 175); settings: S. cerevisiae mlh1 rad18 strain growth inhibition, stronger effect = higher value
Outline: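 Test agents were incubated with a yeast strain of defined genotype (DNA damage repair defect). Inhibition of growth was derived by comparison with vehicle-exposed cultures.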

[7] = at 5.0 µM (retest, dose inferred, filed as 0.5)
[8] = at 50.0 µM (retest, dose inferred, filed as 5.0)

Measured: growth inhibition

Nc1nnc(CCC(=O)Nc2ccccc2Cl)o1
active: [2]; at 50.0 µM 79.5% | [3]; at 50.0 µM 98.5% | [4]; at 50.0 µM 98.2% | [5]; at 50.0 µM 98.8% | [6]; at 50.0 µM 98.5%
inactive: [1]; [7] -2% | [1]; [8] -5% | [1]; at 50.0 µM -1.3% | [2]; [7] 0% | [2]; [8] 4% | [3]; [7] -6% | [3]; [8] -2% | [4]; [7] 7% | [4]; [8] 9% | [5]; [7] 1% | [5]; [8] 2% | [6]; [7] -5% | [6]; [8] 2%

O=C1OC(c2cccc(Cl)c2)Sc2ccccc21 (stereo not given)
inactive: [1]; [7] 2% | [1]; at 50.0 µM 51.7% | [2]; [7] 0% | [2]; [8] 60% | [2]; at 50.0 µM 19.4% | [3]; [7] -12% | [3]; [8] 56% | [3]; at 50.0 µM 36.2% | [4]; [7] -7% | [4]; [8] 47% | [4]; at 50.0 µM -16.7% | [5]; [7] 26% | [6]; [7] 0% | [6]; at 50.0 µM 37.6%
active: [1]; [8] 86% | [5]; [8] 94% | [5]; at 50.0 µM 83.2% | [6]; [8] 78%

CC12C(=O)N(CC(=O)O)C(=O)C1(C)C1c3ccccc3C2c2ccc3ccccc3c21 (stereo not given)
inactive: [1]; [7] 7% | [2]; [7] 1% | [3]; [7] 2% | [4]; [7] -8% | [5]; [7] 1% | [6]; [7] 0%
active: [1]; [8] 97% | [1]; at 50.0 µM 98.7% | [2]; [8] 98% | [2]; at 50.0 µM 95.9% | [3]; [8] 98% | [3]; at 50.0 µM 99% | [4]; [8] 99% | [4]; at 50.0 µM 99% | [5]; [8] 96% | [5]; at 50.0 µM 95.6% | [6]; [8] 98% | [6]; at 50.0 µM 95.8%

COc1ccc(/C=C/C(C(=O)O)C(=O)O)cc1
inactive: [1]; [7] 19% | [1]; [8] 65% | [2]; [7] -20% | [3]; [7] 6% | [3]; [8] 59% | [4]; [7] 37% | [4]; [8] 47% | [4]; at 50.0 µM 44.4% | [5]; [7] 14% | [6]; [7] -4%
active: [1]; at 50.0 µM 82.7% | [2]; [8] 84% | [2]; at 50.0 µM 76% | [3]; at 50.0 µM 76% | [5]; [8] 88% | [5]; at 50.0 µM 82.5% | [6]; [8] 89% | [6]; at 50.0 µM 78%

Oc1cccc(/C=C/c2ccncc2)c1
active: [1]; at 50.0 µM 75.1%
inactive: [1]; [7] 0% | [1]; [8] 28% | [2]; [7] -4% | [2]; [8] 13% | [2]; at 50.0 µM 37.6% | [3]; [7] -3% | [3]; [8] 25% | [3]; at 50.0 µM 65.5% | [4]; [7] -6% | [4]; [8] 15% | [4]; at 50.0 µM 25.9% | [5]; [7] -6% | [5]; [8] 22% | [5]; at 50.0 µM 63.8% | [6]; [7] -1% | [6]; [8] 12% | [6]; at 50.0 µM 65.5%

C[C@H](CCC1=NCCN1)[C@H]1CC[C@H]2[C@@H]3[C@H](O)C[C@@H]4C[C@H](O)CC[C@]4(C)[C@H]3CC[C@]12C
active: [1]; [8] 99% | [1]; at 50.0 µM 91.5% | [2]; [8] 100% | [2]; at 50.0 µM 93% | [3]; [8] 100% | [3]; at 50.0 µM 91.7% | [4]; [8] 99% | [4]; at 50.0 µM 91% | [5]; [8] 99% | [5]; at 50.0 µM 91.6% | [6]; [8] 99% | [6]; at 50.0 µM 91%
inactive: [1]; [7] -19% | [2]; [7] -2% | [3]; [7] 3% | [4]; [7] -6% | [5]; [7] 0% | [6]; [7] 4%

Cc1cc(C)c(Cc2ccccc2O)cc1Cc1ccccc1O
active: [1]; at 50.0 µM 90.5% | [2]; at 50.0 µM 91.7% | [3]; [7] 80% | [3]; [8] 97% | [3]; at 50.0 µM 92.5% | [4]; [8] 99% | [4]; at 50.0 µM 90.7% | [5]; [7] 87% | [5]; [8] 98% | [5]; at 50.0 µM 90.1% | [6]; at 50.0 µM 89.7%
inactive: [1]; [7] 33% | [1]; [8] 47% | [2]; [7] 35% | [2]; [8] 46% | [4]; [7] 65% | [6]; [7] 34% | [6]; [8] 38%

O=C(CCCN1CCC(C(O)c2ccc(F)cc2)CC1)c1ccc(F)cc1 (stereo not given)
inactive: [1]; [7] 37% | [2]; [7] 33% | [2]; at 50.0 µM 69.5% | [3]; [7] 47% | [4]; [7] 47% | [4]; at 50.0 µM 68% | [5]; [7] 53% | [6]; [7] 62% | [6]; at 50.0 µM 68.5%
active: [1]; [8] 86% | [1]; at 50.0 µM 71.5% | [2]; [8] 78% | [3]; [8] 95% | [3]; at 50.0 µM 79.8% | [4]; [8] 87% | [5]; [8] 97% | [5]; at 50.0 µM 75.8% | [6]; [8] 89%

COc1ccc(/C=C/C(C)=N/NC(=S)NCC(C)C)cc1
inactive: [1]; [7] -9% | [1]; [8] 55% | [1]; at 50.0 µM 15.8% | [2]; [7] -12% | [2]; [8] 47% | [2]; at 50.0 µM 45% | [3]; [7] -2% | [4]; [7] -17% | [4]; [8] 48% | [4]; at 50.0 µM 18.4% | [5]; [7] -6% | [5]; [8] 57% | [6]; [7] 3% | [6]; [8] 61% | [6]; at 50.0 µM 52.5%
active: [3]; [8] 71% | [3]; at 50.0 µM 75.2% | [5]; at 50.0 µM 88.8%

CC(C)c1ccc(/C=C(\NC(=O)c2ccccc2)c2nc3ccccc3[nH]2)cc1
active: [1]; at 50.0 µM 71.2% | [2]; at 50.0 µM 86.1% | [4]; at 50.0 µM 80.4% | [5]; [8] 71% | [5]; at 50.0 µM 88% | [6]; at 50.0 µM 93.3%
inactive: [1]; [7] -2% | [1]; [8] 60% | [2]; [7] -27% | [2]; [8] 53% | [3]; [7] -2% | [3]; [8] 67% | [3]; at 50.0 µM 56.5% | [4]; [7] -7% | [4]; [8] 49% | [5]; [7] 6% | [6]; [7] -3% | [6]; [8] 62%
